# Results reported in the supplement of paper PMC8728848.
# About 410 targets per protein were measured; listed, in parts, are those with the strongest signals and a random draw of the rest.
# B1: Na-CTL-1 (Necator americanus) (protein)
# chain: MQRSFLLLLVVLAGAWAVNTTIPLKLMGGFTPMKYQCVGRVSDIWADVLFLIESSDMITKSGFRQVIAFITATTKKMTIGQDEKQTRVGFITYGEEAKLIYDLDHWRSTEKLSDLVQKIPYVKSSGTNIAAAIALANKVFNSPTHRPNVPKVMVIVANGLKKGSQNPIPVATAFKDFGGIIITIEYTQYDNIQVPILKKIASEGYNIRSNDEDFSVRTLTNMLLQANCFCPDHYVPFRVNNPEFGCFVTAKIPSMWRDAAEMCRAVEEGKLVKVENEEKAAFIMKLVGPKKEAWIGLRYYGNKFQWTDGTKLNADDFNLWPEDIKELNGPHCVSMYQDQKDKKYYWRAGKCLEDMRYVCEVQPCSASNYCSEPVFMYRQKHRALLPAPPPPPN
# Columns and labels:
# Assay in all cases: glycan array binding signal (z-score within array); higher = stronger binding
# Details in all cases: glycan notation: IUPAC condensed, linker removed
# [1] = molecular target: Gal(b1-4)GlcNAc(b1-2)[Gal(b1-4)GlcNAc(b1-6)]Man(a1-6)[Gal(b1-4)GlcNAc(b1-2)Man(a1-3)]Man(b1-4)GlcNAc(b1-4)[Fuc(a1-6)]GlcNAc
# Summary of the method: (§1)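 From the Consortium for Functional Glycomics database, 3228 arrays were curated, keeping only those whose protein sequence was available. Binding is given as a within-array Z-score averaged across arrays sharing a protein sequence and across linkers. Negative Z-scores can be read as non-binding.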
# [2] = molecular target: Gal(b1-4)GlcNAc(b1-3)Gal(b1-4)GlcNAc(b1-2)[Gal(b1-4)GlcNAc(b1-3)Gal(b1-4)GlcNAc(b1-6)]Man(a1-6)[Gal(b1-4)GlcNAc(b1-3)Gal(b1-4)GlcNAc(b1-2)Man(a1-3)]Man(b1-4)GlcNAc(b1-4)GlcNAc
# Summary of the method: as §1
# [3] = molecular target: Gal(b1-4)GlcNAc(b1-3)Gal(b1-4)GlcNAc(b1-3)Gal(b1-4)GlcNAc(b1-3)Gal(b1-4)GlcNAc(b1-2)Man(a1-3)[Gal(b1-4)GlcNAc(b1-3)Gal(b1-4)GlcNAc(b1-3)Gal(b1-4)GlcNAc(b1-3)Gal(b1-4)GlcNAc(b1-2)Man(a1-6)]Man(b1-4)GlcNAc(b1-4)[Fuc(a1-6)]GlcNAc
# Summary of the method: as §1
# [4] = molecular target: Gal(b1-4)GlcNAc(b1-3)Gal(b1-4)GlcNAc(b1-3)Gal(b1-4)GlcNAc(b1-3)Gal(b1-4)GlcNAc(b1-3)Gal(b1-4)GlcNAc(b1-2)Man(a1-3)[Gal(b1-4)GlcNAc(b1-3)Gal(b1-4)GlcNAc(b1-3)Gal(b1-4)GlcNAc(b1-3)Gal(b1-4)GlcNAc(b1-3)Gal(b1-4)GlcNAc(b1-2)Man(a1-6)]Man(b1-4)GlcNAc(b1-4)GlcNAc
# Summary of the method: as §1
# [5] = molecular target: Gal(b1-4)GlcNAc(b1-3)Gal(b1-4)GlcNAc(b1-3)[Gal(b1-4)GlcNAc(b1-3)Gal(b1-4)GlcNAc(b1-6)]GalNAc
# Summary of the method: as §1
# [6] = molecular target: Gal(b1-4)GlcNAc(b1-3)[Gal(b1-4)GlcNAc(b1-6)]Gal(b1-4)GlcNAc
# Summary of the method: as §1
# GalNAc(a1-3)Gal = molecular target: GalNAc(a1-3)Gal
# Summary of the method: as §1
# GalNAc(b1-4)GlcNAc = molecular target: GalNAc(b1-4)GlcNAc
# Summary of the method: as §1
# [7] = molecular target: Glc(a1-4)Glc(a1-4)Glc(a1-4)Glc
# Summary of the method: as §1
# [8] = molecular target: GlcNAc(b1-2)[GlcNAc(b1-4)]Man(a1-3)[GlcNAc(b1-4)][GlcNAc(b1-2)[GlcNAc(b1-6)]Man(a1-6)]Man(b1-4)GlcNAc(b1-4)[Fuc(a1-6)]GlcNAc
# Summary of the method: as §1
# [9] = molecular target: GlcNAc(b1-3)Gal(b1-4)GlcNAc
# Summary of the method: as §1
# [10] = molecular target: GlcNAc(b1-3)Gal(b1-4)GlcNAc(b1-3)Gal(b1-4)GlcNAc(b1-3)Gal(b1-4)GlcNAc(b1-2)[GlcNAc(b1-3)Gal(b1-4)GlcNAc(b1-3)Gal(b1-4)GlcNAc(b1-3)Gal(b1-4)GlcNAc(b1-6)]Man(a1-6)[GlcNAc(b1-3)Gal(b1-4)GlcNAc(b1-3)Gal(b1-4)GlcNAc(b1-3)Gal(b1-4)GlcNAc(b1-2)Man(a1-3)]Man(b1-4)GlcNAc(b1-4)[Fuc(a1-6)]GlcNAc
# Summary of the method: as §1
# [11] = molecular target: GlcNAc(b1-3)[GlcNAc(b1-6)]Gal(b1-4)GlcNAc
# Summary of the method: as §1
# [12] = molecular target: Man(a1-2)Man(a1-2)Man(a1-3)Man
# Summary of the method: as §1
# [13] = molecular target: Man(a1-2)Man(a1-3)[Man(a1-6)]Man(a1-6)[Man(a1-2)Man(a1-3)]Man(b1-4)GlcNAc(b1-4)GlcNAc
# Summary of the method: as §1
# Man(a1-6)Man = molecular target: Man(a1-6)Man
# Summary of the method: as §1
# [14] = molecular target: Neu5Ac(a2-3)Gal(b1-3)GalNAc(b1-4)[Neu5Ac(a2-3)]Gal(b1-4)Glc
# Summary of the method: as §1
# [15] = molecular target: Neu5Ac(a2-3)Gal(b1-3)[Fuc(a1-4)]GlcNAc(b1-3)Gal(b1-3)[Fuc(a1-4)]GlcNAc
# Summary of the method: as §1
# Neu5Ac(a2-3)Gal(b1-4)Glc = molecular target: Neu5Ac(a2-3)Gal(b1-4)Glc
# Summary of the method: as §1
# [16] = molecular target: Neu5Ac(a2-3)[GalNAc(b1-4)]Gal(b1-4)GlcNAc
# Summary of the method: as §1
# Neu5Ac(a2-6)Gal(b1-4)Glc = molecular target: Neu5Ac(a2-6)Gal(b1-4)Glc
# Summary of the method: as §1
# [17] = molecular target: Neu5Ac(a2-6)Gal(b1-4)GlcNAc(b1-2)Man(a1-3)[Neu5Ac(a2-6)Gal(b1-4)GlcNAc(b1-2)Man(a1-6)]Man(b1-4)GlcNAc(b1-4)[Fuc(a1-6)]GlcNAc
# Summary of the method: as §1
# [18] = molecular target: Neu5Ac(a2-6)GlcNAc(b1-4)GlcNAc(b1-4)GlcNAc
# Summary of the method: as §1
# [19] = molecular target: Neu5Ac(a2-8)Neu5Ac(a2-8)Neu5Ac(a2-3)Gal(b1-4)Glc
# Summary of the method: as §1
binder,measurement,setting,value
B1,glycan array binding signal (z-score),[1],0.921
same,glycan array binding signal (z-score),[2],2.03
same,glycan array binding signal (z-score),[3],2.87
same,glycan array binding signal (z-score),[4],0.78
same,glycan array binding signal (z-score),[5],-0.05
same,glycan array binding signal (z-score),[6],-0.557
same,glycan array binding signal (z-score),GalNAc(a1-3)Gal,-0.696
same,glycan array binding signal (z-score),GalNAc(b1-4)GlcNAc,1.86
same,glycan array binding signal (z-score),[7],-0.045
same,glycan array binding signal (z-score),[8],-0.111
same,glycan array binding signal (z-score),[9],-0.383
same,glycan array binding signal (z-score),[10],1.69
same,glycan array binding signal (z-score),[11],-0.476
same,glycan array binding signal (z-score),[12],0.039
same,glycan array binding signal (z-score),[13],0.06
same,glycan array binding signal (z-score),Man(a1-6)Man,-0.528
same,glycan array binding signal (z-score),[14],0.065
same,glycan array binding signal (z-score),[15],-0.347
same,glycan array binding signal (z-score),Neu5Ac(a2-3)Gal(b1-4)Glc,2.35
same,glycan array binding signal (z-score),[16],-0.222
same,glycan array binding signal (z-score),Neu5Ac(a2-6)Gal(b1-4)Glc,-0.543
same,glycan array binding signal (z-score),[17],0.041
same,glycan array binding signal (z-score),[18],1.95
same,glycan array binding signal (z-score),[19],-0.34
